Experimental data as given in PubChem BioAssay (NCATS).
Where “and” joins values, the source holds several entries; their conditions need not be identical. Equal values may be shown once. A number with no mark means an inactive call. Results filed as inconclusive are left out. Entries that show only a call come without a potency. Calls of active or inactive are those of the source. Unless noted, calls come from the whole dose curve; as a rule, active = well fitted curve in the direction sought with a large enough effect; inconclusive = small, poorly fitted or top-dose-only effect, or another doubt; inactive = no such curve, though single readings can be large; an effect the other way counts as inactive or inconclusive.

Key:
[1] = molecular target: Cytochrome P450 1A2 (Homo sapiens) (UniProt P05177); assay: p450-cyp1a2 (AID 410; calls by dose curve; note: potency is the fitted concentration of half-maximal effect)
Method in brief: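 20nM CYP1A2, 100uM Luciferin-ME (=Km), 100mM KPO4; cpd 10 min RT; +NADPH regen, 60 min RT; stop/detect 20 min; luminescence. Normalized to furafylline 57 uM = full inhibition.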

[2] = molecular target: Glucocorticoid receptor (Homo sapiens) (UniProt P04150); assay: GR-GFP Redistribution (AID 450;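 active = compounds whose dose series gives a full or clear partial fitted curve of increased nuclear translocation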; note: potency is the fitted concentration of half-maximal effect); details: U2OS GR-GFP nuclear translocation, laser cytometry, 2 h
[3] = molecular target: Glucocorticoid receptor (Homo sapiens) (UniProt P04150); assay: GR-EFC Redistribution (AID 451; calls by dose curve; note: potency is the fitted concentration of half-maximal effect); details: CHO-K1 GR-EFC translocation, beta-gal luminescence, 2 h
Method in brief: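 CHO-K1 cells expressing nuclear EA and GR-ED fragments of b-gal; compounds titrated up to 46 uM final, 2 h at 37 C. GR nuclear translocation read as complemented b-gal luminescence after 1 h RT detection.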

[4] = molecular target: 3',5'-cyclic-AMP phosphodiesterase 4B (Homo sapiens) (UniProt Q07343); assay: qHTS Assay for Inhibitors of PDE-IV (AID 607; active = well fitted activation curve with a large enough effect in the main read-out, with a control signal flat, not every such curve was filed as active)
Method in brief: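 Live HEK293 cells with a modified cyclic nucleotide-gated (CNG) channel report intracellular cAMP via membrane-potential dye fluorescence (ex 535/em 590 nm). Endogenous PDE-IV was targeted. Compounds were tested at up to 22.9 uM final; RO 20-1724 100 uM served as control.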

[5] = molecular target: Cytochrome P450 2C9 (Homo sapiens) (UniProt P11712); assay: qHTS Assay for Inhibitors and Substrates of Cytochrome P450 2C9 (AID 883); note: nearly all actives have a fitted effect of over 60% in size; note: potency is the fitted concentration of half-maximal effect
Method in brief: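 Human CYP2C9 (10nM) with Luciferin-H at 100uM (its KM) in 25mM KPO4; compound preincubated 10 min at 37C, then NADPH regeneration for 60 min at 37C. Luciferin read by luminescence after detection reagent; normalized to 57uM sulphaphenazole as full inhibition.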

[6] = molecular target: Cytochrome P450 3A4 (Homo sapiens) (UniProt P08684); assay: qHTS Assay for Activators of Cytochrome P450 3A4 (AID 885); note: nearly all actives have a fitted effect of over 65% in size
Method in brief: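 Using 20nM recombinant human CYP3A4 in potassium phosphate (200mM), substrate Luciferin-PPXE at 25uM, luminescent luciferin detection followed a 60-min RT NADPH reaction; data scaled to 57 uM ketoconazole.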

[7] = molecular target: Ubiquitin carboxyl-terminal hydrolase 1 (Homo sapiens) (UniProt O94782); assay: Inhibitors of USP1/UAF1: Pilot qHTS (AID 504865);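 note: rhodamine fluorescence freed from ubiquitin-rhodamine substrate followed over time; top concentration of the series differs between compounds; nearly all actives have a fitted effect of over 35% in size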
Method in brief: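 USP1/UAF1 complex at 1 nM preincubated 15 min at room temperature with compound, then Ub-Rho substrate added at 150 nM final. Fluorescence (480/540 nm) read kinetically in 50 mM HEPES pH 7.8, 0.5 mM EDTA, 1 mM TCEP, 0.1 mg/ml BSA, 0.01% Tween-20.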

[8] = molecular target: DNA dC->dU-editing enzyme APOBEC-3G (Homo sapiens) (UniProt Q9HC16); assay: qHTS for inhibitors of Vif-A3G interactions: Validation (AID 588379)
Method in brief: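 Yellow fluorescence (Ex 488, Em 500-530) of Vif-coexpressing HeLa A3G-eYFP cells, scanned by Acumen cytometer, reports blocked A3G degradation. Cells plated at 700/well overnight at 37 deg C before compound addition, then a further overnight compound incubation at 37 deg C.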

[9] = qHTS for Inhibitors of Plasmodium falciparum (DD2) proliferation (AID 504314);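 note: parasite DNA measured by SYBR Green fluorescence after red cell lysis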
Method in brief: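 Normalization used 0.29 uM artemisinin as full inhibition and DMSO as baseline. Parasitized erythrocytes were exposed to compounds for 72 h (37C, 5% CO2), then lysed with saponin/Triton buffer containing SYBR Green I.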

[10] = qHTS for Inhibitors of Plasmodium falciparum (GB4) proliferation (AID 504315); note: nearly all actives have a fitted effect of over 50% in size; note: potency is the fitted concentration of half-maximal effect
Method in brief: (§1)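 Parasite growth measured as SYBR Green DNA fluorescence (ex 485, em 535 nm) after overnight lysis following 72 h culture at 37 °C, 0.3% parasitemia, 2.5% hematocrit. Values normalized against DMSO and 0.29 uM artemisinin controls, with plate-stack correction.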

[11] = qHTS for Inhibitors of Plasmodium falciparum (7G8) proliferation (AID 504316); note: nearly all actives have a fitted effect of over 65% in size; note: potency is the fitted concentration of half-maximal effect; for activity change, negative = inhibition: series mostly up to about 6.7 µM
Method in brief: as §1

[12] = qHTS for Inhibitors of Plasmodium falciparum (HB3) proliferation (AID 504318); note: nearly all actives have a fitted effect of over 60% in size; note: potency is the fitted concentration of half-maximal effect
Method in brief: as §1

[13] = qHTS for Inhibitors of Plasmodium falciparum (CP250) proliferation (AID 504320)
Method in brief: as §1

[14] = molecular target: Mitogen-activated protein kinase 10 (Mus musculus) (UniProt Q61831); assay: JNK3 AlphaScreen Assay (AID 530; active = well fitted curve in either direction with a large enough effect, not every such curve was filed as active;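 note: kinase came from lysate of stimulated human HepG2 cells; signal reports phosphorylation of biotinylated GST-cJun 1-79 at Ser73 with 10 µM ATP; series mostly up to about 57 µM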)
Method in brief: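 HepG2 lysate (IL-1b/TNFa pre-activated) + biotin-GST-cJun 1-79 + anti-pSer73 cJun; cpd titration, 15 min RT; ATP 10 uM start; Tris pH 7.6, MgCl2, DTT, vanadate; beads in EDTA buffer; AlphaScreen.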

Glucocorticoid receptor (Homo sapiens), sequence (P04150 whole entry, looked up, the tested form may be a part): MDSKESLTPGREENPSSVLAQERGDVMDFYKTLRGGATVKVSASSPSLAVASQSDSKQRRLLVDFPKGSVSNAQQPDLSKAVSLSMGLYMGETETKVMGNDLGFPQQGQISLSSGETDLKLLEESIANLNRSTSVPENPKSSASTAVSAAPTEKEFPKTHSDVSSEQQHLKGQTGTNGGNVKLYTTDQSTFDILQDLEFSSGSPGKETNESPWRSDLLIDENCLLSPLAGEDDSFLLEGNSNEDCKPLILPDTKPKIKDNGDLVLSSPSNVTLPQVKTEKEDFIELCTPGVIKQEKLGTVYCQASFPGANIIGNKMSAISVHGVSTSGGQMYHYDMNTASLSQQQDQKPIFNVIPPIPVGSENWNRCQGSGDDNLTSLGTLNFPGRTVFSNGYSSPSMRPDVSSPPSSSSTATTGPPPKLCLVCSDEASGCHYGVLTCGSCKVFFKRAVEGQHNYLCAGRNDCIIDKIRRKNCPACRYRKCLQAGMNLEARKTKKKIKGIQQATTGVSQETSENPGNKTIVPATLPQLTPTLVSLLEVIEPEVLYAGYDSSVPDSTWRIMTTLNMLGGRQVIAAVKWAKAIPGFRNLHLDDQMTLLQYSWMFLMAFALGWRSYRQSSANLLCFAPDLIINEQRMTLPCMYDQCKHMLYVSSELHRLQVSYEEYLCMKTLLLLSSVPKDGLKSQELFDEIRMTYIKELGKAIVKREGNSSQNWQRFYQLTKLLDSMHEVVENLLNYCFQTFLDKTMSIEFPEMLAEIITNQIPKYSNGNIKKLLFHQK
Cytochrome P450 2C9 (Homo sapiens), sequence (P11712 whole entry, looked up): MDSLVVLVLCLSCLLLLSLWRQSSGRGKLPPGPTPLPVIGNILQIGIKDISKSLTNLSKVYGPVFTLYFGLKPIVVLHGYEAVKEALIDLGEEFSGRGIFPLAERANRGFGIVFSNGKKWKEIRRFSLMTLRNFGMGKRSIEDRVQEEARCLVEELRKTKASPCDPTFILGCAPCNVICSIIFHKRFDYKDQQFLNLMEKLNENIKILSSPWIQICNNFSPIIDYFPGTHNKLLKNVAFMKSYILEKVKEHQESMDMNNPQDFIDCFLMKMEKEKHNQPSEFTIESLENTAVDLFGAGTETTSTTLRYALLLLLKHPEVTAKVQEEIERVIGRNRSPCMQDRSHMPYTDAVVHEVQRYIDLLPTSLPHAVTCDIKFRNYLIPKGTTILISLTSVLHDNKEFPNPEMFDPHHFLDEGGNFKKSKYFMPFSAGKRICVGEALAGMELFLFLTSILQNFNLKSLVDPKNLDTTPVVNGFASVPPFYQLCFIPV
3',5'-cyclic-AMP phosphodiesterase 4B (Homo sapiens), sequence (Q07343 whole entry, looked up): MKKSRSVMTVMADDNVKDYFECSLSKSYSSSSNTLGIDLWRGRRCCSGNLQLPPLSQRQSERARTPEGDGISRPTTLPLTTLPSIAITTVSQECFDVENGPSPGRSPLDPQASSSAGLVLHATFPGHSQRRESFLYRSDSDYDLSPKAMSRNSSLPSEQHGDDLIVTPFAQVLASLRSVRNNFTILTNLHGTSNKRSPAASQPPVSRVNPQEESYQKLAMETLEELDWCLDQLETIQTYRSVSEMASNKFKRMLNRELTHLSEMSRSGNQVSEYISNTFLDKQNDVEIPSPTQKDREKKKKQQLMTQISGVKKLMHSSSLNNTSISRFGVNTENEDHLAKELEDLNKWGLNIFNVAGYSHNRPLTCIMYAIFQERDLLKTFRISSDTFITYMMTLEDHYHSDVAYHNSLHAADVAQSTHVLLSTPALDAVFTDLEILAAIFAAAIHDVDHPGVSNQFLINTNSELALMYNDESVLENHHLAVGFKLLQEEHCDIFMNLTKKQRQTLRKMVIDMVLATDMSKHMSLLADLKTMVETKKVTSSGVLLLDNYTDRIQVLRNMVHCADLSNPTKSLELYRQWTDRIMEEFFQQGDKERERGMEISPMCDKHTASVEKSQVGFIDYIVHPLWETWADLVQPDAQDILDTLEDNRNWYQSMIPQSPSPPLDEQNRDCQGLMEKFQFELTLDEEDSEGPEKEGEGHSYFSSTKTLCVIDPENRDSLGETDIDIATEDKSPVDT
Cytochrome P450 3A4 (Homo sapiens), sequence (P08684 whole entry, looked up): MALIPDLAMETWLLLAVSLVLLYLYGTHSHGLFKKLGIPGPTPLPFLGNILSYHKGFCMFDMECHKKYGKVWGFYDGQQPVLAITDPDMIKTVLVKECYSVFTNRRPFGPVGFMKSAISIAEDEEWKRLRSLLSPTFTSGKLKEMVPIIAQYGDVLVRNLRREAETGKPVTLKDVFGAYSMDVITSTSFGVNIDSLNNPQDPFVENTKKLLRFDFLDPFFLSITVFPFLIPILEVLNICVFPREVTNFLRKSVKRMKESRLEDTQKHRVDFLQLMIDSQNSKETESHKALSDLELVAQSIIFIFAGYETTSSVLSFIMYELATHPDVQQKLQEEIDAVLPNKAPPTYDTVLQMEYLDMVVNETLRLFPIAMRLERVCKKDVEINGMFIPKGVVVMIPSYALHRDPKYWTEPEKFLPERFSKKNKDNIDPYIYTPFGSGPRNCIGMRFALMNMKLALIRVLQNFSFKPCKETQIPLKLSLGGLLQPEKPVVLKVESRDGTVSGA
Ubiquitin carboxyl-terminal hydrolase 1 (Homo sapiens), sequence (O94782 whole entry, looked up): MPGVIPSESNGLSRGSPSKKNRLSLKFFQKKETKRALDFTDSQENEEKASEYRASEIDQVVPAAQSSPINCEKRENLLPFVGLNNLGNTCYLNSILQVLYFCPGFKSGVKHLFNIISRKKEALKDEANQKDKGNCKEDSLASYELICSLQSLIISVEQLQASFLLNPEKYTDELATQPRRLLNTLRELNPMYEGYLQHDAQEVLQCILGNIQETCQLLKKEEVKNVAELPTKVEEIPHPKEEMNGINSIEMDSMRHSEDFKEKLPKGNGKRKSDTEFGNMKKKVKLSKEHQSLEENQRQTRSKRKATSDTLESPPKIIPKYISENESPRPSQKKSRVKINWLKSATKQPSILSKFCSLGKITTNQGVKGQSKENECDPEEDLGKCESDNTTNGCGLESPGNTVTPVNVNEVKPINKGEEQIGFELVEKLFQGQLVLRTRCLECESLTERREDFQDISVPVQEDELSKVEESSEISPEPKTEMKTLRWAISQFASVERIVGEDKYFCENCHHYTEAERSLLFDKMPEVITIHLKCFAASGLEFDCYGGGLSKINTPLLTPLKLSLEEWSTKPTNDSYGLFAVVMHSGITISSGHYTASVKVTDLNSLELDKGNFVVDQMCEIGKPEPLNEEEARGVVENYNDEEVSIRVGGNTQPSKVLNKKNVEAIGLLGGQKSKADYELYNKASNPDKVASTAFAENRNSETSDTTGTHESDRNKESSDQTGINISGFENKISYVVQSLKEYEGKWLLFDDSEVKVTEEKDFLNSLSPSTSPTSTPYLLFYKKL
Cytochrome P450 1A2 (Homo sapiens), sequence (P05177 whole entry, looked up): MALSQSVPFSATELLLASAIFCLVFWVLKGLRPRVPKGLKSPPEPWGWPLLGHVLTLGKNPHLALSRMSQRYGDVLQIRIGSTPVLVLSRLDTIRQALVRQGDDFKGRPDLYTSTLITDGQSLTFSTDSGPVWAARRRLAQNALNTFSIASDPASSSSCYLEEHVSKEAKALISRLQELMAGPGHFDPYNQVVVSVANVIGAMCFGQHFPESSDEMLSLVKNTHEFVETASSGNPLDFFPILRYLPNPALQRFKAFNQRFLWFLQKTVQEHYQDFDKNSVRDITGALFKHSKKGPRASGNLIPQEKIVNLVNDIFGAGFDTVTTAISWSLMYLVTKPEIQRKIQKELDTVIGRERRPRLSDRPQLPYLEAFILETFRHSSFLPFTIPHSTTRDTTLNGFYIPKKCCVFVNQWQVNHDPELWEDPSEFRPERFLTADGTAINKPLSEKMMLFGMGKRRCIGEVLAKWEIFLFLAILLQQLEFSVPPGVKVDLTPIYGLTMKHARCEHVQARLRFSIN
DNA dC->dU-editing enzyme APOBEC-3G (Homo sapiens), sequence (Q9HC16 whole entry, looked up): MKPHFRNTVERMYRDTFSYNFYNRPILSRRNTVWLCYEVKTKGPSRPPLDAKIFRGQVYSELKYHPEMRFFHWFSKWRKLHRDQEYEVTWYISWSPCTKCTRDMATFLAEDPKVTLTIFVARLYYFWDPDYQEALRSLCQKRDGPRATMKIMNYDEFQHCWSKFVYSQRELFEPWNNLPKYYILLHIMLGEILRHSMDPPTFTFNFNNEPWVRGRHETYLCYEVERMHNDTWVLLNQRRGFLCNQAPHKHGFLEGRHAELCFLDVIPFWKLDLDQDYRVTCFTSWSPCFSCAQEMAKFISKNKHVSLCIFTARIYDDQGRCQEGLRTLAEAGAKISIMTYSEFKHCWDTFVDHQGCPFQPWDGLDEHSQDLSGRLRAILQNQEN

With `COc1ccccc1N1CCN(C[C@@H]2CN3C(=O)N(C)c4ccccc4C3=N2)CC1` the Potency [1] was 31.6 µM (active), the Potency [2] was > 46 µM and the Potency [3] was > 46 µM. For the same compound, the Potency [4] was “inactive”, the Potency [5] was “inactive” and the Potency [6] was “inactive”. For the same compound, the Potency [7] was “inactive” and the Potency [8] was “inactive”.

In the case of `CCN1C(=O)[C@H]2[C@H]3C(=CC[C@@H]2C1=O)C1(OCCCO1)[C@@H]1O[C@H]1[C@H]3O`, the Potency [9] is reported as “inactive”, the Potency [10] is reported as “inactive” and the Potency [11] is reported as “inactive”. For the same compound, the Potency [12] was “inactive” and the Potency [13] was “inactive”.

For `COCCN1C(=O)NC(c2cccc(F)c2)C(C(=O)OC)=C1C` (stereo not given), the Potency [9] was “inactive”, the Potency [10] was “inactive” and the Potency [11] was “inactive”. The Potency [12] was “inactive” and the Potency [13] was “inactive”.

With `N[C@@H](Cn1ccc(=O)n(Cc2ccccc2C(=O)O)c1=O)C(=O)O` the Potency [1] was “inactive”, the Potency [2] was > 46 µM and the Potency [3] was > 46 µM. The Potency [14] was “inactive”, the Potency [4] was “inactive” and the Potency [7] was “inactive”. The Potency [8] was “inactive”.

In the case of `COc1ccc2c(c1)CO[C@H]([C@H](O)CBr)[C@H]2C=Cc1ccccc1`, the Potency [9] is reported as “inactive”, the Potency [10] is reported as “inactive” and the Potency [11] is reported as “inactive”. The Potency [12] was “inactive” and the Potency [13] was “inactive”.

For `CC(C)C(=O)N[C@H]1CCCN1C(=O)C=Cc1ccccc1`, the Potency [9] was “inactive”, the Potency [10] was “inactive” and the Potency [11] was “inactive”. The Potency [12] was “inactive” and the Potency [13] was “inactive”.

In the case of `COC(=O)N[C@H](C(C(=O)OC)=C(C)NCc1ccccc1)c1cccs1`, the Potency [9] is reported as “inactive”, the Potency [10] is reported as “inactive” and the Potency [11] is reported as “inactive”. The Potency [12] was “inactive” and the Potency [13] was “inactive”.

With `C#CCN1C(=O)[C@@]2(CC(C)=CC[C@@H](C)O2)c2ccccc21` the Potency [9] was “inactive”, the Potency [10] was “inactive” and the Potency [11] was “inactive”. The Potency [12] was “inactive” and the Potency [13] was “inactive”.

With `CCN1C(=NCCc2c[nH]c3ccccc23)NC(c2ccccc2)C(C(=O)OC)=C1C` (stereo not given) the Potency [9] was “inactive”, the Potency [10] was “inactive” and the Potency [11] was “inactive”. For the same compound, the Potency [12] was “inactive” and the Potency [13] was “inactive”.

In the case of `COc1ccc2ccccc2c1-c1c(OC)ccc2ccccc12`, the Potency [9] is reported as “inactive”, the Potency [10] is reported as “inactive” and the Potency [11] is reported as “inactive”. The Potency [12] was “inactive” and the Potency [13] was “inactive”.

With `O=C1CCCC=C1C(CCc1ccccc1)OC(=O)c1ccc(Br)cc1` (stereo not given) the Potency [9] was “inactive”, the Potency [10] was “inactive” and the Potency [11] was “inactive”. The Potency [12] was “inactive” and the Potency [13] was “inactive”.

With `C=CCOC(=O)N[C@H](c1ccc2ccccc2c1)[C@H](C)C=CCC(=O)OC` the Potency [9] was “inactive”, the Potency [10] was “inactive” and the Potency [11] was “inactive”. The Potency [12] was “inactive” and the Potency [13] was “inactive”.

In the case of `O=C1CCCC=C1C(O)COCc1ccccc1` (stereo not given), the Potency [9] is reported as “inactive”, the Potency [10] is reported as “inactive” and the Potency [11] is reported as “inactive”. For the same compound, the Potency [12] was “inactive” and the Potency [13] was “inactive”.

In the case of `COc1ccc(-c2nc3c(c4c2C[C@H](c2ccccc2)OC4)CN(S(=O)(=O)c2ccc(C)cc2)CC3)c(C)c1`, the activity, negative = inhibition [9] is reported as -0.2% [at 1.12 µM], the Potency [10] is reported as 1.69 µM (active) and the Potency [11] is reported as 1.69 µM (active) and 1.9 µM (active). The Potency [12] was 2.13 µM (active).

For `COCC(=O)C(C(=O)OC)[C@H](CCc1ccccc1)NC(=O)OC` (stereo not given in full), the Potency [9] was “inactive”, the Potency [10] was “inactive” and the Potency [11] was “inactive”. The Potency [12] was “inactive” and the Potency [13] was “inactive”.

With `N#CCCN(CC#Cc1ccccc1)OCc1ccccc1` the Potency [5] was 3.16 µM (active) and the activity change, positive = activation [6] was -80.9% [at 11.4 µM].

For `COCn1c2ccccc2c2nnc(C(=O)O)nc21`, the activity change, negative = inhibition [5] was -6.97% [at 11.4 µM].

With `O=C1C2=C(C(=O)c3ccccc31)[C@H]1O[C@](c3ccsc3)(Cc3c1ccc1ccccc31)O2` the Potency [10] was “inactive”, the Potency [12] was “inactive” and the Potency [13] was “inactive”.
